Structures are written as SMILES.

One assay concerns the target T1, Aspartate--tRNA(Asp/Asn) ligase (Mycobacterium tuberculosis (strain ATCC 25618 / H37Rv)) (UniProt P9WFW3). Note: in the data most compounds retested in dose-response had high values.
T1 sequence (whole entry): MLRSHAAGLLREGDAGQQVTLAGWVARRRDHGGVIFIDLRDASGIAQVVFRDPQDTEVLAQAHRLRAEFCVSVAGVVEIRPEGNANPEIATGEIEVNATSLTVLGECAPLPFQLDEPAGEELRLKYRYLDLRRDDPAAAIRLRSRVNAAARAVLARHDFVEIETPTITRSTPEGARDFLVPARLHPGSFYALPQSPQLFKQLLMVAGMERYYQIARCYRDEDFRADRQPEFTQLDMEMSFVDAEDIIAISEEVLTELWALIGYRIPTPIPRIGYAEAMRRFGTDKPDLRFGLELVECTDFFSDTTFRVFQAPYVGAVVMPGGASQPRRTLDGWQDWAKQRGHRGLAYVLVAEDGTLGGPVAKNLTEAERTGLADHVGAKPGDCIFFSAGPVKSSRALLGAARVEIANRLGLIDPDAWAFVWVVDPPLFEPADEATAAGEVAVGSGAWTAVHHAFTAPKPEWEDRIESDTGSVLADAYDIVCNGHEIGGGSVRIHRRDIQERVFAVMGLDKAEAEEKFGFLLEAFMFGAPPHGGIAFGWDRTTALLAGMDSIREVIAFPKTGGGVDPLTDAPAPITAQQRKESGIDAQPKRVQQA
In words: Assay for Asp RNA synthetase-1 from Mycobacterium tuberculosis. Set-up: scale not given: direction of the effect not stated beside the values. The following applies: 30 µM. It counts as functional.
Take `CCn1cc2c(n1)C(COC)CN(C(=O)COc1ccccc1C)C2` (stereo not given): the Percent Effect amounted to 2.12%.

With `CN(C)CCOCC1CN(Cc2ccsc2)Cc2ccnn2C1` (stereo not given), the Percent Effect was -0.625%.

As to `CNS(=O)(=O)CCCN1CCCC1c1cc(C)on1` (stereo not given), the Percent Effect came to 1.49%.

As to `O=C(c1cccc(OC2CCCC2)c1)N1CCCC(n2cncn2)C1` (stereo not given), the Percent Effect was -0.0372%.

Take `Cc1ncc2c(n1)CN(Cc1nnc(Cc3ccccc3)o1)CC2`: the Percent Effect stood at 0.379%.

As to `Cc1ccc(C(C)NC(=O)Cc2c(C)nc3c(c2C)c(=O)[nH]n3C)o1` (stereo not given), the Percent Effect is 18.6%.

`CCOCCN1CCN(Cc2nc(C3CC3)no2)CC1CC` (stereo not given): the Percent Effect is -4.28%.

In the case of `O=C(COc1coc(CN2CCCCCC2)cc1=O)c1ccccc1`, the Percent Effect is -4.01%.

Turning to `COCc1nc(N(C)C)ncc1C(=O)NC(C)C`, the Percent Effect was -0.697%.

On to `CN(C(=O)Cn1nc(-c2ccc(F)cc2)oc1=O)C1CCS(=O)(=O)C1` (stereo not given), for which the Percent Effect was 4.6%.

On to `Cc1nn(C)c(C)c1C1COCCN1C(=O)c1ccccc1` (stereo not given), for which the Percent Effect was -8.71%.

On to `CCN(Cc1nc2c(cnn2C)c(=O)[nH]1)c1ccc(OC)c(OC)c1`, for which the Percent Effect was 2.9%.

As for `OC1CCN(Cc2cc3c(cc2Br)OCCO3)CC1`, the Percent Effect came out at 2.56%.

With `O=C(c1ccco1)N1CCCC(c2cc(C(F)F)n3ncnc3n2)C1` (stereo not given), the Percent Effect is -0.849%.

Consider `Cc1nnc(N2CCC(CNC(=O)OC(C)(C)C)CC2)c(C#N)c1C`, for which the Percent Effect was -0.115%.

Regarding `Cc1cnn(CC2CN(Cc3nc4ccccc4nc3C)CCO2)c1` (stereo not given), the Percent Effect is -3.52%.

As for `CCc1noc(C(C)N2CCN(c3ccc(C#N)cn3)CC2)n1` (stereo not given), the Percent Effect is -2.49%.

As for `O=C(CCNc1ncccn1)N1CCCC(n2ccnc2)C1` (stereo not given), the Percent Effect was found to be 1.03%.

On to `CCCNC(=O)CN1CCN(Cc2csc(C(C)(C)C)n2)CC1`, for which the Percent Effect was -3.03%.

For the compound `Cn1cc(N2CC3(COCCN(Cc4ccsc4)C3)OCC2=O)cn1` (stereo not given), the Percent Effect turned out to be 13.7%.

Turning to `COc1cc(N2CCCC(c3nccn3CCN(C)C)C2)nc(N)n1` (stereo not given), the Percent Effect is -3.58%.

On to `O=C1CC2(CCN(S(=O)(=O)C3CC3)C2)CN1c1cncnc1` (stereo not given), for which the Percent Effect stood at 4.51%.

As to `CC(C)NC(=O)[C@@H]1CCO[C@@H]2CCN(c3ncccn3)C[C@H]21`, the Percent Effect is 4.69%.

Regarding `Cc1cnn(CCNCc2nc(COc3ccc(F)cc3)no2)c1`, the Percent Effect is -1.72%.

On to `CC(C)(N)C(=O)N1CCCC1c1cncc(Oc2ccc(F)cc2)n1` (stereo not given), for which the Percent Effect is -3.75%.

Consider `CS(=O)(=O)N1CC[C@]2(C[C@@H](OCC3CCC3)CO2)C1`, for which the Percent Effect was -2.3%.

In the case of `N#Cc1cnn(-c2ccc(C(=O)Nc3ccccn3)cc2)c1N`, the Percent Effect was -3%.

For the compound `CCn1c(C(=O)N2CCN(CC(C)O)CC2)cc2ccccc21` (stereo not given), the Percent Effect was -4.64%.

In the case of `CC(C)(C)c1n[nH]c(C2CN(C(=O)CCC3CC3)CCO2)n1` (stereo not given), the Percent Effect was -3.75%.

Consider `COc1ccc(CNC(=O)NCc2c(C)cc(C)[nH]c2=O)cc1`, for which the Percent Effect worked out at 4.97%.

As for `O=C(NC[C@]12COC[C@H]1CN(Cc1nccs1)C2)c1ccccc1`, the Percent Effect is -2.56%.

For `COc1cccc(OCC(=O)NS(=O)(=O)c2ccc(C)s2)c1`, the Percent Effect was 1.83%.

Regarding `Cn1cc(C(=O)NC[C@@H]2OC[C@H]3CN(Cc4ccco4)CC[C@H]32)cn1`, the Percent Effect is -0.729%.

For `O=C(CN1CCOC(Cn2cccn2)C1)Nc1nccs1` (stereo not given), the Percent Effect was -4.87%.

For `O=C1OCCN1CCc1nc(-c2cc3c4c(c2)CC(=O)N4CCC3)cs1`, the Percent Effect was found to be 1.61%.

With `O=C(NCC1CCOC1)c1csc(-c2ccco2)n1` (stereo not given), the Percent Effect came out at 2.85%.

Regarding `CC(C)CNC(=O)[C@H]1CCS(=O)(=O)[C@@H]2CN(Cc3ccc(Cl)cc3)C[C@H]12`, the Percent Effect was -0.0704%.

As to `Cn1cnnc1C1CCN(c2cncc(-n3cccn3)n2)CC1`, the Percent Effect was 0.324%.

In the case of `COCCCn1c(CN2CCCC(O)C2)cnc1S(=O)(=O)C1CCCC1` (stereo not given), the Percent Effect came out at 4.61%.

`COCCNC(=O)CCc1c(C)nn(-c2nc(C)c(C)c(=O)[nH]2)c1C`: the Percent Effect is -1.79%.

The target in the next assay is Shiga toxin 2 (Escherichia coli O157:H7) (UniProt P09385+P09386). In words: E. coli 0.157:H7 Shiga Toxin SOP - stx2 screening assay. Format: functional. Set-up: scale not given: direction of the effect not stated beside the values. The following applies: 30 µM.
Consider `CCn1cc2c(n1)C(COC)CN(C(=O)COc1ccccc1C)C2` (stereo not given), for which the Percent Effect amounted to 3.11%.

As to `CN(C)CCOCC1CN(Cc2ccsc2)Cc2ccnn2C1` (stereo not given), the Percent Effect stood at 3.55%.

With `CNS(=O)(=O)CCCN1CCCC1c1cc(C)on1` (stereo not given), the Percent Effect came to 5.74%.

As for `O=C(c1cccc(OC2CCCC2)c1)N1CCCC(n2cncn2)C1` (stereo not given), the Percent Effect stood at 16.8%.

With `Cc1ncc2c(n1)CN(Cc1nnc(Cc3ccccc3)o1)CC2`, the Percent Effect is -26.9%.

On to `Cc1ccc(C(C)NC(=O)Cc2c(C)nc3c(c2C)c(=O)[nH]n3C)o1` (stereo not given), for which the Percent Effect was -15.3%.

As to `CCOCCN1CCN(Cc2nc(C3CC3)no2)CC1CC` (stereo not given), the Percent Effect came out at 9.42%.

For `O=C(COc1coc(CN2CCCCCC2)cc1=O)c1ccccc1`, the Percent Effect is -112%.

Regarding `COCc1nc(N(C)C)ncc1C(=O)NC(C)C`, the Percent Effect is -16.3%.

For the compound `CN(C(=O)Cn1nc(-c2ccc(F)cc2)oc1=O)C1CCS(=O)(=O)C1` (stereo not given), the Percent Effect was -7.66%.

`Cc1nn(C)c(C)c1C1COCCN1C(=O)c1ccccc1` (stereo not given): the Percent Effect was -37.5%.

As to `CCN(Cc1nc2c(cnn2C)c(=O)[nH]1)c1ccc(OC)c(OC)c1`, the Percent Effect is -61.1%.

With `OC1CCN(Cc2cc3c(cc2Br)OCCO3)CC1`, the Percent Effect was -8.4%.

`O=C(c1ccco1)N1CCCC(c2cc(C(F)F)n3ncnc3n2)C1` (stereo not given): the Percent Effect was -7.72%.

Consider `Cc1nnc(N2CCC(CNC(=O)OC(C)(C)C)CC2)c(C#N)c1C`, for which the Percent Effect worked out at 34.8%.

On to `Cc1cnn(CC2CN(Cc3nc4ccccc4nc3C)CCO2)c1` (stereo not given), for which the Percent Effect is -0.0617%.

Consider `CCc1noc(C(C)N2CCN(c3ccc(C#N)cn3)CC2)n1` (stereo not given), for which the Percent Effect is -26.5%.

Take `O=C(CCNc1ncccn1)N1CCCC(n2ccnc2)C1` (stereo not given): the Percent Effect is -9.67%.

For the compound `CCCNC(=O)CN1CCN(Cc2csc(C(C)(C)C)n2)CC1`, the Percent Effect came to 11.1%.

For the compound `Cn1cc(N2CC3(COCCN(Cc4ccsc4)C3)OCC2=O)cn1` (stereo not given), the Percent Effect is -3.88%.

As for `COc1cc(N2CCCC(c3nccn3CCN(C)C)C2)nc(N)n1` (stereo not given), the Percent Effect stood at 23.8%.

As for `O=C1CC2(CCN(S(=O)(=O)C3CC3)C2)CN1c1cncnc1` (stereo not given), the Percent Effect is -33.9%.

For `CC(C)NC(=O)[C@@H]1CCO[C@@H]2CCN(c3ncccn3)C[C@H]21`, the Percent Effect was -19.4%.

Take `Cc1cnn(CCNCc2nc(COc3ccc(F)cc3)no2)c1`: the Percent Effect turned out to be 16.3%.

`CC(C)(N)C(=O)N1CCCC1c1cncc(Oc2ccc(F)cc2)n1` (stereo not given): the Percent Effect was -12.5%.

`CS(=O)(=O)N1CC[C@]2(C[C@@H](OCC3CCC3)CO2)C1`: the Percent Effect was 6.17%.

With `N#Cc1cnn(-c2ccc(C(=O)Nc3ccccn3)cc2)c1N`, the Percent Effect was -40.7%.

On to `CCn1c(C(=O)N2CCN(CC(C)O)CC2)cc2ccccc21` (stereo not given), for which the Percent Effect was -48.2%.

Take `CC(C)(C)c1n[nH]c(C2CN(C(=O)CCC3CC3)CCO2)n1` (stereo not given): the Percent Effect is 11.1%.

As to `COc1ccc(CNC(=O)NCc2c(C)cc(C)[nH]c2=O)cc1`, the Percent Effect was found to be 34.9%.

For `O=C(NC[C@]12COC[C@H]1CN(Cc1nccs1)C2)c1ccccc1`, the Percent Effect was -14.5%.

Take `COc1cccc(OCC(=O)NS(=O)(=O)c2ccc(C)s2)c1`: the Percent Effect was -6.18%.

Turning to `Cn1cc(C(=O)NC[C@@H]2OC[C@H]3CN(Cc4ccco4)CC[C@H]32)cn1`, the Percent Effect is -33.5%.

With `O=C(CN1CCOC(Cn2cccn2)C1)Nc1nccs1` (stereo not given), the Percent Effect was -17.3%.

With `O=C1OCCN1CCc1nc(-c2cc3c4c(c2)CC(=O)N4CCC3)cs1`, the Percent Effect stood at 9.08%.

In the case of `O=C(NCC1CCOC1)c1csc(-c2ccco2)n1` (stereo not given), the Percent Effect was -11.7%.

For `CC(C)CNC(=O)[C@H]1CCS(=O)(=O)[C@@H]2CN(Cc3ccc(Cl)cc3)C[C@H]12`, the Percent Effect was -5.7%.

Regarding `Cn1cnnc1C1CCN(c2cncc(-n3cccn3)n2)CC1`, the Percent Effect was -33.6%.

Consider `COCCCn1c(CN2CCCC(O)C2)cnc1S(=O)(=O)C1CCCC1` (stereo not given), for which the Percent Effect is -11.3%.

For the compound `COCCNC(=O)CCc1c(C)nn(-c2nc(C)c(C)c(=O)[nH]2)c1C`, the Percent Effect is -2.84%.

Values taken from ChEMBL document CHEMBL3988442, “University of Dundee, Small-Polar-MMV Screening Library” (2021).
